High-throughput results (PubChem)
CYP2C9 activ = increases human cytochrome P450 2C9 activity | P11712 | recombinant CYP2C9, luciferin-H conversion, luminescence; hits give high values; factor 1 = untreated enzyme, 0 = blocked | activation factor at 5 µM | hit rate 1.4% among 96,000 | AID 1024;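 active means activation factor of 2 or more for CYP2C9 at a 5 µM dose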;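 further: 0 = sulfaphenazole-blocked wells and 1 = vehicle-only wells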
Target sequence (P11712 whole entry, looked up): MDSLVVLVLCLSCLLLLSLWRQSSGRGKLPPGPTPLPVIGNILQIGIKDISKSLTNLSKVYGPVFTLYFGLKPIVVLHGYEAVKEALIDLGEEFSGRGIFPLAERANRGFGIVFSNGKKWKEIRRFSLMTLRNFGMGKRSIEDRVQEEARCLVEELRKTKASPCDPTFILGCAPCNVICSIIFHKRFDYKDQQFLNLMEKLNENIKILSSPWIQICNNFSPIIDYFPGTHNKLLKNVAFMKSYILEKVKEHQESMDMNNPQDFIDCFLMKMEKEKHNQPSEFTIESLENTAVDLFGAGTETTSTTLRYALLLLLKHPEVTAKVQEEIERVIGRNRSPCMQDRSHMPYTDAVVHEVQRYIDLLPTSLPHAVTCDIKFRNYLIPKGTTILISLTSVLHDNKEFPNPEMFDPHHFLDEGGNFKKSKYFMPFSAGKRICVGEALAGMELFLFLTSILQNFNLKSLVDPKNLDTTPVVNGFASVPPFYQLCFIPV
CYP2C19 activ = activators of human cytochrome P450 2C19 | recombinant CYP2C19, luciferin-H EGE luminescence; hits give high values; 0 = fully inhibited enzyme, 1 = untreated enzyme | AID 1025 | 96,000 tested, under 10 active | activation factor at 5 µM | P33261;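 active means activation factor of at least 2 at 5 µM in the primary screen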;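 further: 0 = wells with 2.5 mM tranylcypromine and 1 = vehicle-only wells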
CYP2C9 inhib = human CYP2C9 inhibition; hit rate 20% among 96,000; CYP2C9 Supersomes, luciferin-H conversion, luminescence; inhibition, % at 5 µM; AID 777;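 active means blocking of liver enzyme CYP2C9 beyond about 50% at 5 µM, limit read from the data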
E-sel TNF inh = blocks E-selectin expression induced by TNF alpha. HUVEC TNFa-induced E-selectin immunofluorescence, high content. inhibition, % at 2 µM. hit rate 0.71% among 120,000;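 active means inhibition above the batch mean plus 3 SD, and confirmed as a hit on visual image review, cut at about 43% in these data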;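 further: 0% = TNF-stimulated DMSO wells and 100% = unstimulated control wells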
F-actin modifier = alters cytoskeleton assembly in HUVEC cells; hit rate 0.18% among 91,000; inhibition, % at 2 µM; HUVEC TNFa F-actin phalloidin imaging, high content;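 active means inhibition above the batch mean plus 3 SD and confirmed as a hit by visual image inspection, cut at about 30% in these data, passing the limit was not always enough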
CYP2C19 inh = blocks human cytochrome P450 2C19; P33261; CYP2C19 Supersomes, luciferin-H EGE luminescence, 30 min; inhibition, % at 5 µM; hit rate 21% among 96,000; AID 778;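 active means CYP2C19 inhibition above a set limit at 5 µM in the primary screen, cut at about 50% in these data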;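 further: plate controls were negative control wells for no effect and 2.5 mM tranylcypromine positive control for full effect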
Active calls of the source: *; · = not tested or not shown. A selection: hits, their analogues and other compounds. The true share with any hit is near 22%.

SMILES	CYP2C9 activ	CYP2C19 activ	CYP2C9 inhib	E-sel TNF inh	F-actin modifier	CYP2C19 inh
COC(=O)C1=C(C)N=C2SC(C#N)=C(N)N2C1c1ccc(OCc2ccccc2)cc1 (stereo not drawn)	0.3	0.7	69.4*	23.5	-13.9	32.5
CCCn1c(=O)c2ccccc2n2c(SCC(=O)c3ccc(F)cc3)nnc12	0.9	0.9	10.6	·	·	11.5
CCCN(CC1CC1)C(=O)Nc1ccccc1C	1.1	0.8	-9.7	4.5	9.6	22.7
c1ccc2c(c1)[nH]c1c(N3CCOCC3)ncnc12	0.5	0.9	52.0*	·	-6.7	12.3
Cc1cc(C)c(OC2(c3ccccc3)OC(=O)c3ccccc32)c(C)c1 (stereo not drawn)	0.5	0.5	54.8*	-7.3	-16.9	53.8*
COc1ccc(C(NC(=O)c2cccc(F)c2)c2ccccc2)cc1 (stereo not drawn)	·	·	·	-34.9	·	·
COc1ccc(/C(O)=C2\C(=O)C(=O)N(Cc3ccco3)C2c2cc(OC)ccc2OC)cc1 (stereo not drawn)	·	·	·	-26.5	·	·
CCOC(=O)c1cnc2c(OC)cccc2c1N1CCN(c2ccc(OC)cc2)CC1	0.3	0.3	73.0*	-48.1	-8.6	67.3*
COc1ccc2c(c1)C(C)CC(C)(C)N2C(=O)CSc1ncn[nH]1 (stereo not drawn)	0.4	0.1	63.9*	-13.7	-15.6	88.2*
CC(C)CC(C(=O)Oc1ccc2c3c(c(=O)oc2c1)CCC3)N1C(=O)c2ccccc2C1=O (stereo not drawn)	0.7	0.5	26.3	39.8	2.5	48.3
COc1ccc(C2CC(=O)c3c(C)nc(N4CCN(Cc5ccccc5)CC4)nc3C2)cc1OC (stereo not drawn)	0	0.1	99.7*	2.9	-0.2	91.0*
C=CCn1c(SCC(=O)Nc2cc(C)on2)nc2sc(CC)cc2c1=O	0.3	0.9	72.1*	-36.4	0.8	5.1
Cc1ccc(Cn2ccc(NC(=O)c3cc4nc(-c5ccco5)cc(C(F)(F)F)n4n3)n2)cc1	0.9	1	8.7	16.2	-5.1	-0.4
O=c1ccn(-c2cccc(C(F)(F)F)c2)nc1-c1ccn(-c2cccc(Cl)c2)n1	0.5	0.7	52.2*	-17.3	5.3	27.6
COC(=O)CC(=O)CSc1nc(C)cc(C)c1C#N	0.8	0.7	21.0	28.4	9.4	31.1
CCCn1c2ccccc2c2nnc(SCC(=O)Nc3ncccn3)nc21	0.4	0.5	60.0*	17.3	-2.3	51.6*
O=C(CC1C(=O)NCCN1Cc1cccc(Oc2ccccc2)c1)NCCc1cscn1 (stereo not drawn)	·	·	·	-1.4	·	·
C=CCN(CC=C)S(=O)(=O)c1ccc(C(=O)Nc2nnc(COC)o2)cc1	·	·	·	-44.3	·	·
COC(=O)c1[nH]c2ccccc2c1NS(=O)(=O)c1ccc(F)c(C)c1	0.5	0.1	48.5	50.4	42.4	93.3*
O=c1cc(CSc2nnc(COc3ccccc3Cl)o2)nc2sccn12	0.5	0.1	52.9*	·	12.5	87.5*
O=S(=O)(Nc1ccc(S(=O)(=O)N2CCCCC2)cc1)c1ccc(Br)s1	0	0.8	95.5*	-15.7	-7.9	17.6
COc1ccc(S(=O)(=O)NCCSCc2cccc(C)c2)cc1Br	2.1*	0.5	-107.7	-35.1	-2.5	47.6
CN(CCCNC(=O)C1CCCN(S(=O)(=O)c2cnc[nH]2)C1)c1ccccc1 (stereo not drawn)	0.2	0.1	76.6*	·	10.4	88.7*
O=C(CSc1nnc2ccccn12)N1CCc2ccccc21	·	·	·	-17.7	·	·
COCCNC(=O)c1cc(-c2cccc(OC)c2)on1	1.2	1	-23.1	30.4	-1.3	-1.6
SMILES	CYP2C9 activ	CYP2C19 activ	CYP2C9 inhib	E-sel TNF inh	F-actin modifier	CYP2C19 inh
O=C(CSc1ccc(-c2ccco2)nn1)NC1CCCC1	·	·	·	8.0	·	·
COc1ccc(N(CC(=O)N/N=C/c2cccs2)S(=O)(=O)c2ccccc2)cc1	·	·	·	12.6	·	·
COCCN1Cc2cccc(C(=O)Nc3cccnc3)c2C1=O	0.8	0.9	23.3	-35.0	-7.4	12.3
O=C(c1ccc(CNc2c(NC3CCCCC3)c(=O)c2=O)cc1)N1CCc2ccccc21	0.8	0.9	19.2	12.3	-6.5	5.2
Cc1n[nH]c(C)c1S(=O)(=O)N1CCOCC1	1.2	1.2	-19.0	2.4	-4.5	-20.5
O=C(Nc1cnc2ccccc2c1)C1COc2ccccc2O1 (stereo not drawn)	0.5	0.1	53.7*	-20.7	13.8	90.5*
O=C(NNc1ccc(C(F)(F)F)cc1[N+](=O)[O-])c1ccc(NS(=O)(=O)c2ccc(F)cc2)cc1	·	·	·	-21.2	·	·
O=C(N/N=C(\c1ccccc1)c1cccnc1)C(O)(c1ccccc1)c1ccccc1	0.3	0.7	66.6*	0.9	28.3	27.9
CCn1c(-c2cc(Cl)ccc2OC)n[nH]c1=S	1	0.7	3.7	-3.4	-2.8	28.5
COC(=O)c1cc(NC(=O)Cc2ccccc2[N+](=O)[O-])cc(C(=O)OC)c1	0.2	1.1	79.0*	-7.0	4.4	-6.1
O=CNC1CCCc2c1[nH]c1ccc(Cl)cc21 (stereo not drawn)	0	0.4	99.0*	-28.4	32.8	64.9*
CC1CCCN(C(=O)CSCC(=O)N=c2sc3ccccc3n2C)C1 (stereo not drawn)	0.8	0	20.6	19.2	15.9	99.1*
CCN(CC)CC(O)COc1ccccc1C(=O)CCc1ccccc1 (stereo not drawn)	0.7	0.4	28.5	·	17.7	59.5*
CC1CCN(S(=O)(=O)c2cc(Br)cc(C(=O)NC3=NCCS3)c2)CC1	0.6	0.3	45.0	-73.5	-2.9	67.8*
CCOC(=O)c1nn(-c2ccccc2)c2nc(Nc3ccccc3)cc(=O)n12	0.8	1	17.0	-8.2	-7.8	1.0
CC12CC(NC(=O)N1c1cccc(C(=O)NCc3ccc4c(c3)OCO4)c1)c1cc(Cl)ccc1O2 (stereo not drawn)	0.2	0.4	78.7*	11.7	-10.1	59.2*
COc1cccc(C(=O)Nc2ccccc2C(=O)N2CCCC2)c1	1.1	0.5	-8.1	-23.4	17.4	53.6*
CCOC(=O)Nc1sc2nc(C)cc(C)c2c1-n1cccc1	0.3	0.5	65.6*	9.4	-5.2	45.3
CC(=O)c1c(NC(=O)C(C)C)nc(C)nc1-c1ccccc1	0.4	0.6	55.3*	·	1.9	39.1
O=C(COC(=O)CCc1nc2ccccc2s1)Nc1ncc(Cl)cc1Cl	·	·	·	-28.3	·	·
Cc1cccc(C(=O)Nc2nc(C)c(C(=O)Nc3ccc4c(c3)CCC4)s2)c1	0.4	0.8	57.7*	-8.8	·	23.5
COc1ccc(C(=O)N[C@H](C(=O)OCc2cc(=O)oc3cc(C)ccc23)C(C)C)cc1	·	·	·	12.1	·	·
CC(C)(C)c1csc(SCC(=O)Nc2ccc(Cl)cn2)n1	·	·	·	-6.3	11.7	·
O=C(CC1(C(F)(F)F)OCCO1)Nc1ccc2c(c1)OCO2	0.9	0.1	8.0	12.9	10.0	93.7*
CCOC(=O)c1c(-c2ccc(OC)cc2)csc1NC(=O)CSc1ccccc1	0.5	0.8	49.2	-7.0	-0.8	19.0
Cc1ccc(C2C3=C(CC(C)(C)CC3=O)Nc3[nH]c(=S)[nH]c(=O)c32)cc1 (stereo not drawn)	0.3	0.6	69.7*	·	·	39.7
O=C(NCc1ccc(Cl)cc1)C1C2C=CC3(CN(Cc4cccnc4)C(=O)C13)O2 (stereo not drawn)	0.5	0.7	53.2*	4.3	-16.8	29.5
